BaF3 parental – counter-screen for JAK2V617F inhibitors: parental Ba/F3 viability inhibitors; hit rate 1.1% among 220,000; CellTiter-Glo ATP luminescence; inhibition, % at 5.6 µM;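 active = inhibition above a per-campaign cutoff, the mean inhibition of all tested compounds plus 3 SD, cut at about 27% in these data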;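 note: 0% = DMSO wells and 100% = JAK Inhibitor I control wells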
aSyn UTR inh – MLPCN primary screen, SNCA 5' untranslated region | alpha-synuclein 5'UTR reporter, inhibitor activity | hit rate 0.82% among 300,000 | inhibition, % (tested at 7.5 µM); in the data active = inhibition above about 60%; inconclusive = no clear call, values can overlap the other calls;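 note: H4 neuroglioblastoma cells stably carrying SNCA 5'UTR luciferase fusion; 0% = DMSO wells and 100% = positive control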
IEC-6 cytotox – kills IEC-6 intestinal cells in KLF5 counter-screen. IEC-6 cytotoxicity, luminescence viability. hit rate 0.78% among 290,000. inhibition, % at 5 µM. AID 1825; in the data active = inhibition above about 22%;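 note: 0% = plate median of test compound wells and 100% = cytotoxic reference compound wells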
KLF5 inhibitor – suppresses KLF5 promoter-driven expression; hit rate 0.23% among 290,000; AID 1700; inhibition, % at 5 µM; DLD-1 KLF5 promoter-luciferase reporter, luminescence;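 active = inhibition above a per-plate limit of that plate's mean compound inhibition plus 3 SD, cut at about 60% in these data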;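 note: 0% = DMSO wells and 100% = LY294002 at 200 µM; higher means less KLF5 promoter-driven luciferase light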
APP transl inh – APP translation inhibition | SH-SY5Y APP 5'UTR-luciferase reporter, luminescence | inhibition, % at 2 µM | hit rate 0.82% among 190,000 | AID 1285;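 active = inhibition above a set limit, derived from the sample mean plus 3 SD, cut at about 45% in these data; inconclusive = one replicate passes the limit while the other fails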
Ba/F3 V617F tox – reduce viability of Ba/F3 cells dependent on JAK2V617F; Ba/F3 EpoR-JAK2V617F viability, ATP luminescence; inhibition, % at 5.6 µM; hit rate 1.1% among 220,000;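 active = inhibition above the campaign mean plus 3 SD over all tested compounds, cut at about 24% in these data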;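 note: cytokine-independent growth of Ba/F3 cells driven by EpoR plus mutant JAK2; 0% = DMSO-treated cells and 100% = JAK inhibitor I control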
An asterisk follows results filed as active; ? = inconclusive; / = not tested or not shown. An excerpt weighted towards active compounds, which were near 2.2% of everything screened.

SMILES | BaF3 parental | aSyn UTR inh | IEC-6 cytotox | KLF5 inhibitor | APP transl inh | Ba/F3 V617F tox
COc1ccccc1N1CCN(C(=O)C2CC2)CC1 | / | -2 | / | / | / | /
O=C(CC1SC(N2CCCCC2)=NC1=O)Nc1cccc(C(=O)Nc2ncccc2O)c1 (centres undefined) | / | -22 | / | / | / | /
CC1CCN(Cc2c(C(=O)N/N=C/c3ccc(C(C)(C)C)cc3)nnn2-c2nonc2N)CC1 | / | 64* | -4 | -26 | / | /
O=C(Nc1ccc(-c2nc3ccccc3o2)cc1)C1CCCO1 (centres undefined) | 4 | -23 | 3 | -119 | -233 | -4
Cc1onc(-c2c(Cl)cccc2Cl)c1C(=O)Nc1nc(C(C)(C)C)cs1 | 2 | 80* | 7 | 15 | / | 3
Cc1cccc(C(=O)CC(=O)c2cc(Cl)ccc2O)c1 | 2 | 64* | 0 | -50 | -16 | -4
COc1ccc(C(=O)/C=C/C(=O)N(CC(=O)NC2CCCCC2)Cc2cccs2)c(O)c1 | 4 | 71* | 2 | 15 | 77* | 5
Cc1ccc(CNS(=O)(=O)c2ccc(-c3cnc(C4CC4)o3)cc2)cc1 | / | -15 | -5 | -38 | / | /
C[n+]1cc(-c2ccccc2)n2c1CCCCC2 | 64* | 11 | 1 | -33 | -8 | 65*
CCc1ccc2cccc3c2c1N=CN3C | / | 13 | / | / | / | /
O=C(N/N=C/c1cc([N+](=O)[O-])ccc1O)c1cc(-c2ccccc2)nc2ccccc12 | 3 | 81* | 7 | -16 | 30 | 4
COc1ccc(-c2nc3ccccc3n2Cc2ccc(C)cc2)cc1 | 6 | -47 | 7 | -18 | -5 | 2
COc1ccc(NC(=O)CCNS(=O)(=O)c2cccc3nsnc23)c(OC)c1 | / | -30 | 3 | 1 | / | /
C(=N\Nc1nncc2ccccc12)/c1ccccn1 | / | 98* | 3 | 56 | / | /
COc1ccc(NS(=O)(=O)c2cc(NC(=O)c3cnc(C)cn3)ccc2N2CCCC2)cc1 | 7 | -16 | 4 | -22 | -24 | 4
Oc1c(I)cc(Cl)c2cccnc12 | 6 | -19 | -1 | -13 | 9 | -3
CCN(CC(=O)NCc1cccs1)C(=O)c1ccc(NS(=O)(=O)c2ccc(F)cc2)cc1 | / | 2 | / | / | / | /
COCCNC(=O)CN1N=C(c2ccc(OC)cc2)CCC1=O | / | -7 | -2 | -13 | / | /
CC(C)CC(=O)Nc1cccc(-c2nc3ncccc3o2)c1 | / | -12 | 5 | -27 | / | /
C=CCNc1cc(N2CCCC2)ccc1[N+](=O)[O-] | 6 | 35 | 7 | -4 | 57* | 3
CCN(CC)c1ccc2c(-c3ccc(S(=O)(=O)O)cc3S(=O)(=O)[O-])c3ccc(=[N+](CC)CC)cc-3oc2c1 | / | 80* | 9 | -14 | / | /
C[N+]1(CC(=O)NNc2c3ccccc3nc3ccccc23)CCOCC1 | 29* | -6 | 1 | 9 | -17 | 17
COC(=O)c1sc2ccccc2c1NC(=O)c1ccc(S(=O)(=O)N2CC(C)CC(C)C2)cc1 (centres undefined) | 1 | 18 | 9 | 2 | 5 | -2
CCOC(=O)N1CCN(C(=O)c2cn(CC)c3ccc(S(=O)(=O)N4CCOCC4)cc3c2=O)CC1 | / | 3 | -1 | -9 | / | /
COc1c(Cl)cnn(-c2ccc(C)cc2)c1=O | 10 | -2 | -5 | 12 | 13 | 6
SMILES | BaF3 parental | aSyn UTR inh | IEC-6 cytotox | KLF5 inhibitor | APP transl inh | Ba/F3 V617F tox
O=C1NC(c2ccco2)Nc2sc3c(c21)CCN(Cc1ccccc1)C3 (centres undefined) | 6 | / | -4 | -9 | 13 | -4
CCOc1ccc(C(Nc2cccnc2)c2cc(Cl)c3cccnc3c2O)cc1 (centres undefined) | 10 | 67* | 0 | 19 | 8 | 3
O=C(NCCN1CCOCC1)NC1(C(F)(F)F)Oc2ccccc2O1 | 9 | -36 | 3 | -2 | 5 | 2
Cc1cccc(-n2c3nc(=O)[nH]c(=O)c-3cc3cc([N+](=O)[O-])ccc32)c1 | 9 | -4 | 6 | -30 | 37 | 7
Cc1nc(C)c(-c2csc(Nc3ccc(N)cc3)n2)s1 | / | -42 | 4 | 4 | / | /
COc1ccc(NS(=O)(=O)c2ccc(N3CCOCC3)c(NC(=O)c3ccc(OC)cc3)c2)cc1 | 42* | 7 | 6 | -20 | -4 | 41*
CN1CCc2c(sc3c2C(=O)NC(c2cn(Cc4ccccc4)c4ccccc24)N3)C1 (centres undefined) | 5 | 64* | 5 | 1 | 16 | 4
Cn1ncc(Br)c1C(=O)NC1CCCCCC1 | / | 32 | -3 | -30 | / | /
Cc1ccc(NC(=O)C[n+]2cc(-c3ccccc3)n3c2CCC3)cc1 | -2 | 25 | -4 | 0 | / | -1
CC(C)CCNC(=O)NC(=O)COc1ncnc2sccc12 | 96* | 22 | -6 | -4 | 5 | -5
N#CC(C#N)=C(Nc1ccc(F)cc1)SCc1cccc(F)c1 | 67* | 24 | 34* | 34 | 4 | 55*
CCOC(=O)C(C)Oc1cccc2c(=O)n(CC(=O)Nc3ccc4c(c3)OCCO4)ccc12 (centres undefined) | 3 | 15 | -2 | 0 | 15 | -2
CCCn1c2c(c(=N)c3c1CCC3)CCCC2 | 65* | 2 | -1 | -32 | -9 | 65*
Cc1ccc(NC(=O)N2CCc3ccccc3C2)c(C)c1 | / | -76 | 4 | -62 | / | /
CC(=O)OCCCCCCCCCCC[N+]1(C)CCCCC1 | 51* | 12 | -4 | -4 | -19 | 25*
CN1CCN(CCCC(=O)c2ccc(F)cc2)CC1 | 92* | 0 | -2 | -7 | -3 | 1
CCOC(=O)c1ccc2c(c1)n(CC)c(C)[n+]2CC | 36* | -21 | 7 | -2 | 5 | 20
COc1ccc(NC(=O)Cn2nnc(-c3ccccc3NC(=O)c3cccs3)n2)cc1 | -3 | -169 | 4 | 2 | 0 | -3
CC[C@@]1(O)C(=O)OCc2c1cc1n(c2=O)Cc2cc3c(N)cccc3nc2-1 | / | 103* | / | / | / | /
O=C(Nc1nnc(C2CC2)o1)c1ccc(S(=O)(=O)N2CCCc3ccccc32)cc1 | / | 63* | / | / | -8 | /
Cc1cc(-c2ccc(C(C)C)c(S(=O)(=O)NCCN3CCC(C)CC3)c2)on1 | / | 14 | 4 | -11 | / | /
CCOc1ccc(CCNC(=O)C2CCN(S(=O)(=O)N3CCCCC3)CC2)cc1OCC | 93* | 9 | -1 | -16 | 2 | -1
CCCOc1ccc(/C=N/Nc2ccccc2[N+](=O)[O-])c(O)c1 | 4 | 62* | -2 | -28 | -173 | -3
COc1ccc(C2=C(C=O)Cc3ccccc3O2)cc1 | / | 98* | / | / | / | /
COc1ccc(/C=N\NC(=O)COc2ccc(Cl)cc2Cl)c(C(=O)O)c1OC | 4 | -26 | -1 | -21 | 4 | 0
NC(=S)N=Nc1c(O)n(Cc2ccc(Br)cc2)c2ccccc12 | 1 | 64* | -5 | -5 | 58* | -1
CSc1ncccc1C(=O)NNC(=O)c1ccc(NS(=O)(=O)c2cccs2)cc1 | / | 8 | / | / | / | /
CC(C)CNS(=O)(=O)c1ccc(CCC(=O)NCc2ccncc2)cc1 | 90* | 6 | 2 | -3 | -24 | 1

Screening results as filed in PubChem BioAssay.
